# The source made the active and inactive calls.
# Experiments:
# [1] = tested on: Plasmodium falciparum Sir2 (PF13_0152, Sir2A); experiment: Plasmodium falciparum Sir2A binding compounds – biochemical, small-molecule microarray, 635 nm fluorescence, primary screen (AID 1098); settings: fluorescence 635 nm, higher = more signal;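 also: score merges spot fluorescence intensity with its signal-to-noise ratio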
# [2] = probe aDKK1 binding to arrayed compounds – biochemical, biotinylated probe, 635/667 nm fluorescence, primary screen (AID 1099); settings: small-molecule microarray, higher = more signal;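 also: score merges 667nm spot fluorescence with signal to noise across triplicate slides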
# [3] = probe aCHRDL2 binding to arrayed compounds – biochemical, biotinylated probe, 635/667 nm fluorescence, primary screen (AID 1100); settings: small-molecule microarray, higher = more signal
# [4] = change in splice reporter luminescence, either direction, cell-based, HEK293, spliceosome inhibition project, primary screen (AID 1101); settings: HEK293 splicing luciferase reporter, 24 h, higher = more signal, called active from +8 up or from −8 down;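 also: HEK293 cells carrying a splicing-competent luciferase reporter gene; test concentration not given here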
# [5] = biological target: Fibroblast growth factor 10 (Homo sapiens) (UniProt O15520); experiment: compounds binding fibroblast growth factor 10 – biochemical, small-molecule microarray, 635 nm fluorescence, primary screen (AID 1102); settings: FGF10 binding, fluorescence 635 nm, higher = more signal
# Sequence of Fibroblast growth factor 10 (Homo sapiens) (O15520 whole entry, looked up): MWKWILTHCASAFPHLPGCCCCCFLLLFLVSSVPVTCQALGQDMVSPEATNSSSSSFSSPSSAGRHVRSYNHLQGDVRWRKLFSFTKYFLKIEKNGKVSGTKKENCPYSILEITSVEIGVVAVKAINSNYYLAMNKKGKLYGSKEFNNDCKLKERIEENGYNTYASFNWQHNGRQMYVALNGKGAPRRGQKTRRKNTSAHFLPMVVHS
# [6] = tested on: glycogen synthase kinase-3 (GSK3A per assay name; protocol says GSK3B); experiment: compounds binding glycogen synthase kinase-3 – biochemical, small-molecule microarray, 635 nm fluorescence, GSK3A, primary screen (AID 1103); settings: fluorescence 635 nm, higher = more signal; also: the record names both GSK3A and GSK3B
# [7] = biological target: Epidermal growth factor receptor (Homo sapiens) (UniProt P00533); experiment: compounds binding epidermal growth factor receptor – biochemical, small-molecule microarray, 635 nm fluorescence, primary screen (AID 1104); settings: EGFR binding, higher = more signal;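 also: score merges 667 nm emission intensity with spot signal to noise over triplicate slides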
# Sequence of Epidermal growth factor receptor (Homo sapiens) (P00533 whole entry, looked up): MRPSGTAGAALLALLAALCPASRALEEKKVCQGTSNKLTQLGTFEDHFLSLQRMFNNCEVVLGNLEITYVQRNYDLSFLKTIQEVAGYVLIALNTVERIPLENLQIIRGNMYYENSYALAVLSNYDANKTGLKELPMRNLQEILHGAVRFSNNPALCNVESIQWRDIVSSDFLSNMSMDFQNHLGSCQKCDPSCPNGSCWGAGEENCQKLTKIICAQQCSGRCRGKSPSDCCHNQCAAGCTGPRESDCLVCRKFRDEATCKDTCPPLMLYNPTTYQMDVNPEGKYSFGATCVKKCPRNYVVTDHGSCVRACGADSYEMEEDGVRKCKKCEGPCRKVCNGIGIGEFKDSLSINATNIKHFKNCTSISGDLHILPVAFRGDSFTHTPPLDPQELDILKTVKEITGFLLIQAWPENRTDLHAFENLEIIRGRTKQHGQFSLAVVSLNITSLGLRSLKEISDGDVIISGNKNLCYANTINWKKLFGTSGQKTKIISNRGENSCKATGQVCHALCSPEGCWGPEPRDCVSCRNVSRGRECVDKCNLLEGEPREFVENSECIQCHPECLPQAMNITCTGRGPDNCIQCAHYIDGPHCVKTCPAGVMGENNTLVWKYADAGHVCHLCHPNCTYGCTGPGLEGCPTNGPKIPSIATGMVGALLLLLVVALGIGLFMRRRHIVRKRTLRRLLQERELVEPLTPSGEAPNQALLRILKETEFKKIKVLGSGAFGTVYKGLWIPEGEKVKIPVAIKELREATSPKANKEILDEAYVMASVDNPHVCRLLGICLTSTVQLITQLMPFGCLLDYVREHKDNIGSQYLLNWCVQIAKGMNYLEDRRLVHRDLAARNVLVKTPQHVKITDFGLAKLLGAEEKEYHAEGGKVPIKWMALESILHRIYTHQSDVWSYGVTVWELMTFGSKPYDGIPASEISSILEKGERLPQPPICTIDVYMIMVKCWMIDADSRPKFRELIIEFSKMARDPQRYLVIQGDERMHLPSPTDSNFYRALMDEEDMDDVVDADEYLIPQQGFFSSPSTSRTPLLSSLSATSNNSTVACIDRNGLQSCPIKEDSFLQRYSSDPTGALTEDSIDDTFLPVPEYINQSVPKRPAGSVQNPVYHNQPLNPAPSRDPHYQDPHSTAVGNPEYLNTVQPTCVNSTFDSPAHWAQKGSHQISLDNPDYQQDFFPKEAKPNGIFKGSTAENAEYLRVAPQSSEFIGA
# [8] = biological target: Follistatin-related protein 3 (Homo sapiens) (UniProt O95633); experiment: compounds binding follistatin-related protein 3 – biochemical, small-molecule microarray, 635 nm fluorescence, primary screen (AID 1105); settings: FSTL3 binding, higher = more signal;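 also: score merges emission near 667 nm and signal to noise per printed spot across three slides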
# Sequence of Follistatin-related protein 3 (Homo sapiens) (O95633 whole entry, looked up): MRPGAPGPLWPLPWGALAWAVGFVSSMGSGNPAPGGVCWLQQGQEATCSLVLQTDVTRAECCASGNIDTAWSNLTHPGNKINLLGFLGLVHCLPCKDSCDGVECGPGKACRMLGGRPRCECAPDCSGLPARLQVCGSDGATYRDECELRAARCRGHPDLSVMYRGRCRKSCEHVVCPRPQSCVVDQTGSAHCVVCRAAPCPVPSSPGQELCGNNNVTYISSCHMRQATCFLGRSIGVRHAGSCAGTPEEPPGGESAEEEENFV
# [9] = biological target: Dickkopf-related protein 1 (Homo sapiens) (UniProt O94907); experiment: small molecules binding DKK1 protein – biochemical, small-molecule microarray, 635 nm fluorescence scan, primary screen (AID 1106); settings: higher = more signal;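 also: score merges emission near 667 nm with signal to noise over three replicate slides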
# Sequence of Dickkopf-related protein 1 (Homo sapiens) (O94907 whole entry, looked up): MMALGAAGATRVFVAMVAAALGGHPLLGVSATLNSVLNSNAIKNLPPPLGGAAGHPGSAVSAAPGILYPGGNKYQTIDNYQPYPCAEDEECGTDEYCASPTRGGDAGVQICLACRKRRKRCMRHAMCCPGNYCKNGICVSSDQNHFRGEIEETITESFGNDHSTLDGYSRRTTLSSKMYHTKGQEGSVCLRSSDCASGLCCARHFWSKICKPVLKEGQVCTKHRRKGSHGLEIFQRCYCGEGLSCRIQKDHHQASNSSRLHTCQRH
# [10] = tested on: Inhibin beta A chain (activin A); experiment: small molecules binding activin A – biochemical, small-molecule microarray, 635 nm fluorescence scan, primary screen (AID 1107); settings: INHBA, higher = more signal;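 also: mouse activin A protein probed at 4.33 µg/mL on printed slides; score merges bound-protein fluorescence near 667 nm with spot signal-to-noise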
# [11] = tested on: Human papillomavirus type 1a protein E7 (residues 44-93); experiment: small molecules binding HPV E7 44-93 – biochemical, small-molecule microarray, residues 44-93, 635 nm fluorescence, primary screen (AID 1108); settings: fluorescence 635 nm, higher = more signal;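 also: E7 fragment applied at 1 µg/mL in TBST for 1 h at 4 C; score combines spot fluorescence with its signal to noise ratio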
# [12] = hepatitis C replication reporter changes, two-sided – Huh7 cells, luciferase reporter, HCV replication inhibitor project, primary screen (AID 1109); settings: Huh7 HCV replicon luciferase reporter, 48 h; higher = more signal;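 also: huh7 hepatoma cells harbouring a luciferase neomycin HCV replicon reporter; luciferase luminescence as measure of HCV replicon replication; test concentration not given here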
# [13] = biological target: Left-right determination factor 2 (Homo sapiens) (UniProt O00292); experiment: small molecules binding LEFTY2 protein – biochemical, small-molecule microarray, 635 nm fluorescence scan, primary screen (AID 1110); settings: higher = more signal
# Sequence of Left-right determination factor 2 (Homo sapiens) (O00292 whole entry, looked up): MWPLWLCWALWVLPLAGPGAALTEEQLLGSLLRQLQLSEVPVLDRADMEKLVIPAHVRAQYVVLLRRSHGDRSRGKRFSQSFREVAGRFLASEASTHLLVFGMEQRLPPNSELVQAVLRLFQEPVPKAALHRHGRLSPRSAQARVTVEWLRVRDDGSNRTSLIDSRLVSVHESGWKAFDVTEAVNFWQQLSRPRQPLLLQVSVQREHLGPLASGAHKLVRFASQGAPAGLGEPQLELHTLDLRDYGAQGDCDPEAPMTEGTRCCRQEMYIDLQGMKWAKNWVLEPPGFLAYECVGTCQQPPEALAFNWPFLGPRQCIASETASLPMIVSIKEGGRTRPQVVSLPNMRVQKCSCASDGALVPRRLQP
# [14] = biological target: Calmodulin-1 (Homo sapiens) (UniProt P0DP23); experiment: small molecules binding calmodulin-1 with EGTA – biochemical, small-molecule microarray, Cy5-labelled CALM1, profiling panel (AID 1111); settings: Cy5-CALM1 binding fluorescence, higher = more signal;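 also: labelled calmodulin applied in Tris saline Tween buffer holding calcium plus EGTA and DTT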
# [15] = biological target: Calmodulin-1 (Homo sapiens) (UniProt P0DP23); experiment: small molecules binding Ca-loaded calmodulin-1 – biochemical, small-molecule microarray, Cy5-labelled CALM1, plus calcium, artefact control for SMM control-protein annotation, profiling panel (AID 1112); settings: Cy5-CALM1 binding fluorescence, higher = more signal;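 also: score merges spot fluorescence with signal to noise from triplicate slides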
# [16] = probe aWnt5a binding to arrayed compounds – biochemical, biotinylated probe, 635/667 nm fluorescence, primary screen (AID 1113); settings: small-molecule microarray, higher = more signal;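 also: score merges 667 nm fluorescence intensity with signal-to-noise per printed feature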
# [17] = probe aShh binding to arrayed compounds – biochemical, biotinylated probe, 635/667 nm fluorescence, primary screen (AID 1114); settings: small-molecule microarray, higher = more signal;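 also: probe is biotin-labelled aShh protein from a stem cell growth factor screen; measures binding of labelled protein to compounds printed on the slide; score merges feature fluorescence at 667 nm with signal-to-noise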
# [18] = probe aNog binding to arrayed compounds – biochemical, biotinylated probe, 635/667 nm fluorescence, primary screen (AID 1115); settings: small-molecule microarray, higher = more signal;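 also: probe is biotinylated aNog protein used at 0.15 µg/mL for 1 h at 4 C; z-score combines 667 nm fluorescence of each spot with its signal to noise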
# [19] = biological target: Torsin-1A-interacting protein 1 (Homo sapiens) (UniProt Q5JTV8); experiment: compound microarray binding of lysate hLAP1 – cell lysate, small-molecule microarray, COS7 lysate, 635/667 nm fluorescence, primary screen (AID 1116); settings: 635 nm fluorescence, higher = more signal
# Sequence of Torsin-1A-interacting protein 1 (Homo sapiens) (Q5JTV8 whole entry, looked up): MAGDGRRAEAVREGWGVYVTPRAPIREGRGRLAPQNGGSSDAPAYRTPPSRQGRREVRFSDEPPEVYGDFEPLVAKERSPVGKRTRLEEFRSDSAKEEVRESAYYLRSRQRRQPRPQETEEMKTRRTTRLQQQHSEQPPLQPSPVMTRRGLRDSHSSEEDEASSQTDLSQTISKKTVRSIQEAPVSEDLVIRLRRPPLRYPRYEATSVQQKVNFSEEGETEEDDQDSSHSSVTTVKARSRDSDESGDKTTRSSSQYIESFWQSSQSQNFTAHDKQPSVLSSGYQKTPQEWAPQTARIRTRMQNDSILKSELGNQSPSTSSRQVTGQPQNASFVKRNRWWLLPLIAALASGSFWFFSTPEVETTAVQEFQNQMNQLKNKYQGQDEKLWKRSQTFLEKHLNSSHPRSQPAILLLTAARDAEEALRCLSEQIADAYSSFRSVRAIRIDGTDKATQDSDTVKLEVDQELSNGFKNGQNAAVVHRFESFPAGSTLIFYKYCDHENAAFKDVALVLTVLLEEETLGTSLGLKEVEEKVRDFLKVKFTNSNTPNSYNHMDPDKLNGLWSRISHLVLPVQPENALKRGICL
# [20] = biological target: Alpha-bungarotoxin (Bungarus multicinctus) (UniProt P60615); experiment: compounds binding labelled alpha-BTX control protein – biochemical, small-molecule microarray, Alexa647 label, 635/667 nm fluorescence, artefact control for SMM control protein annotation, profiling panel (AID 1117); settings: alpha-BTX-A647 binding fluorescence, higher = more signal
# Sequence of Alpha-bungarotoxin (Bungarus multicinctus) (P60615 whole entry, looked up): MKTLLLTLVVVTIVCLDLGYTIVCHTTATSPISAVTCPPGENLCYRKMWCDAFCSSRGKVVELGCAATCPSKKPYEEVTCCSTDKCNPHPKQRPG
SMILES,composite z-score [1],composite z-score [2],composite z-score [3],z-score [4],composite z-score [5],composite z-score [6],composite z-score [7],composite z-score [8],composite z-score [9],composite z-score [10],composite z-score [11],z-score [12],composite z-score [13],composite z-score [14],composite z-score [15],composite z-score [16],composite z-score [17],composite z-score [18],composite z-score [19],composite z-score [20]
C=CCOC(=O)[C@@H]1[C@H]2C(=O)O[C@H](c3ccccc3)[C@H](c3ccccc3)N2[C@H](c2ccc(OCCOC(=O)[C@@H]3C[C@@H]4C(=O)NCC(=O)N4[C@@H]3c3ccc(O)cc3)cc2)[C@@]12C(=O)Nc1ccc(I)cc12,0.924,-0.485,-0.201,-0.603 (inactive),0.912,1.29,0.715,1.22,0.82,0.0932,0.403,-1.29,0.902,1.2,0.499,-0.101,0.0796,-0.175,1.4,0.872
COc1ccc(C(O)C2C=CC3C(=O)N(Cc4ccccc4)C(=O)C3N2n2cnnc2)cc1OCc1ccccc1 (stereo not given),0.504,-0.0756,0.432,-1.91 (inactive),-0.245,0.332,-0.283,0.308,-0.192,0.586,0.958,-1.04,-0.355,0.0367,-0.485,-0.096,-0.18,0.393,0.383,0.161
C=C(CCCC)/C(=C/C[C@@H](OC(=O)c1ccncc1)c1ccc(OCCO)cc1)c1cc(C(=O)OC)ccc1OC,0.0247,0.0101,-0.287,0.489 (inactive),0.876,0.605,-0.0331,0.937,0.135,0.218,1.41,-1.91,-0.0304,0.168,-0.959,-0.166,-0.138,-0.144,0.883,0.311
O=C1OCCC/C=C\[C@H]2OC34C=CCN(Cc5ccccc5)C(=O)[C@H]3N(CCCO)C(=O)[C@@H]4C12 (stereo not given in full),1.26,-0.0379,0.794,0.422 (inactive),-0.967,-0.972,-1.55,-1.57,-1.66,-0.583,0.0636,-0.779,-2.09,-0.537,0.464,-0.178,-0.16,-0.244,1.82,-0.972
O=C1O[C@@H](c2ccccc2)[C@@H](c2ccccc2)N2[C@@H](c3ccccc3OCCO)[C@]3(C(=O)Nc4ccc(C#CC5=CCCCC5)cc43)[C@@H](C(=O)N3CCCCCCC3)[C@H]12,2.01,2.94,1.63,-1.06 (inactive),1.54,1.39,1.81,1.75,2.56,1.8,1.52,-3.29,1.74,3.02,1.72,1.4,3.21,3.35,5.37,3.65
O=C(CS)NCCCCCCNC(=O)[C@@H]1C[C@@H]2C(=O)N[C@@H](Cc3ccccc3)C(=O)N2[C@@H]1c1cccc(OCCO)c1,1.5,-0.367,0.594,0.528 (inactive),1.32,1.34,0.557,1.26,0.859,0.382,1.39,-0.698,0.934,0.309,0.414,0.0102,0.265,0.0637,0.585,1.2
C[C@@]1([C@@H](NC(=O)c2ccc(-c3ccccc3)cc2)c2ccc(Cl)cc2)C[C@H]1C1CCCCC1,0.78,1.13,1.07,-1.82 (inactive),0.575,0.787,0.0292,0.313,-0.131,0.387,1.34,-1.18,0.279,1.42,1.2,0.0879,0.603,1.03,0.667,1.17
O=C(CS)NCCCCCCNC(=O)[C@@H]1C[C@@H]2C(=O)NCC(=O)N2[C@@H]1c1cccc(OCCO)c1,1.49,-0.293,0.632,0.288 (inactive),0.331,0.837,-0.149,-0.16,0.139,-0.755,1.41,-0.895,-0.709,2.44,-0.215,-0.177,-0.188,-0.652,1.21,1.1
COCCOC(=O)N1C(=O)[C@@]2(c3cc(C#CCNC(N)=O)ccc31)[C@H](C(=O)Nc1nc3ccccc3s1)[C@H]1C(=O)O[C@H](c3ccccc3)[C@H](c3ccccc3)N1[C@@H]2c1ccc(OCCO)cc1,-0.112,0.92,0.795,-0.239 (inactive),1.11,0.755,0.373,0.963,1.15,0.542,1.26,-1.08,0.825,1.37,0.662,0.003,-0.382,-0.229,0.415,1.24
CCCCCN1CC=CC23O[C@@H]4/C=C\CCC(C)OC(=O)C4[C@H]2C(=O)N(C(C)CO)[C@@H]3C1=O (stereo not given in full),-0.472,-0.225,-0.327,0.304 (inactive),0.171,0.0131,-0.601,-0.0103,-0.23,0.908,0.67,-0.862,-0.441,-0.213,-1.04,-0.175,-0.282,-0.17,-0.537,-0.453
COCCOC(=O)N1C(=O)[C@@]2(c3cc(C#CCC(C(=O)OC)C(=O)OC)ccc31)[C@H](C(=O)Nc1nc3ccccc3s1)[C@H]1C(=O)O[C@H](c3ccccc3)[C@H](c3ccccc3)N1[C@@H]2c1ccccc1OCCO,1.52,0.467,0.76,0.952 (inactive),0.634,1.04,0.231,1.29,-0.154,0.046,0.142,-1.52,0.6,1.69,0.72,-0.0445,0.151,0.106,0.886,2.2
CC(C)N1C(=O)[C@@]2(Cc3ccccc31)c1ccccc1C(=O)N(Cc1ccccc1Cl)[C@H]2c1ccc(CO)cc1,0.465,-0.0724,0.621,-1 (inactive),-1,-1.24,-1.25,-0.785,-0.979,0.781,-0.469,-0.791,-0.893,-0.493,-0.805,-0.105,-0.262,-0.179,-1.05,-0.216
